Assay outcomes deposited in PubChem by several laboratories.
An excerpt weighted towards active compounds, which were near 0.5% of everything screened.
C-LANA FP = inhibitors of KSHV LANA C-terminal domain DNA binding. inhibition, % at 9 µM. MBP-C-LANA/FAM-LBS DNA binding, fluorescence polarization. actives 0.078% (n = 340,000);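 active means highest replicate inhibition at or above 60% at 9 µM, even if other replicates fall short; inactive means all replicates below 60% inhibition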;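 further: 0% = neutral control wells and 100% = 4 µM acridine orange control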
cardiac RTF act = increases calcium sensitivity of human cardiac regulated thin filaments; IANBD-labeled TnC RTF fluorescence at EC20 calcium; 0% EC20 calcium, 100% full calcium; actives 0.24% (n = 340,000); activation, % at 7.2 µM;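 active means activation above the mean over all tested compounds plus 3 SD, cut at about 30% in these data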;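 further: rise in fluorescence read as greater calcium sensitivity of cardiac thin filaments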
Cardiac RTF inh = cardiac RTF calcium desensitization | AID 493244 | IANBD-labeled cardiac RTF, Ca2+ fluorescence | inhibition, % at 7.15 µM | actives 0.12% (n = 340,000) | P19429+P45379;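 active means inhibition above the mean inhibition of all tested compounds plus 3 SD, cut at about 17% in these data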;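 further: assay run at fixed EC70 calcium of 1.6 mM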
Keap1-Nrf2 PPI = Keap1-Nrf2 (human) interaction inhibition; Q14145; AID 504523; inhibition, % at 9.4 µM; Keap1 Kelch-Nrf2 peptide fluorescence polarization, 1536-well; actives 0.15% (n = 340,000); in the data active means inhibition above about 12%;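 further: human Keap1 Kelch domain with fluorescein labeled Nrf2 9mer peptide probe; 0% = neutral control wells and 100% = peptide positive control; higher means more block of Keap1 binding to Nrf2 peptide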
Target sequence (Q14145 whole entry, looked up, the tested form may be a part): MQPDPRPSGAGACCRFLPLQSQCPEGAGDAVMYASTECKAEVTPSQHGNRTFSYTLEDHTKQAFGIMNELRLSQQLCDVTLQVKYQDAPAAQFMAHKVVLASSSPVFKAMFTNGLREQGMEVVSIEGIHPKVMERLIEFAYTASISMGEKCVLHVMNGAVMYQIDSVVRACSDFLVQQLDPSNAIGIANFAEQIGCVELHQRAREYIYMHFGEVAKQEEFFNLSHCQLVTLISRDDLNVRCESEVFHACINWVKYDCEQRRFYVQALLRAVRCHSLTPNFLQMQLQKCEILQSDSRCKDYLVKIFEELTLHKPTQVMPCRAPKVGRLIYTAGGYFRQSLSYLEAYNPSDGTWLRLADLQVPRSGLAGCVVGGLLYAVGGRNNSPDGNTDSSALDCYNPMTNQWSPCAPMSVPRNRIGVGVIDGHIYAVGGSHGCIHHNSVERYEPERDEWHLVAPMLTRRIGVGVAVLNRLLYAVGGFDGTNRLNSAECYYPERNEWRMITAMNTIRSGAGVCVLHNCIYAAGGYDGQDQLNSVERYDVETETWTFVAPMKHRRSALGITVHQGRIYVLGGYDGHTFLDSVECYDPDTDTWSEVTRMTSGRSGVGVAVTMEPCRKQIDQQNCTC
RTF Ca inh conf = confirmation of inhibitors of cardiac thin filament calcium sensitivity | AID 504635 | actives 8% (n = 360) | reconstituted cardiac thin filaments, calcium sensitivity fluorescence | inhibition, % at 7.15 µM | shares compounds with Cardiac RTF inh; in the data active means inhibition above about 18%
Keap1 TSA = binds and thermally shifts human Keap1 Kelch domain | shares compounds with Keap1-Nrf2 PPI | Keap1 Kelch thermal shift, delta Tm; active compounds read high | max delta Tm, degrees C | actives 8% (n = 400); in the data active means max delta Tm above about 0.48 degrees C
Sypro dye melt = shifts Sypro Orange melt without protein, a false positive | shares compounds with Keap1-Nrf2 PPI | Sypro Orange dye-only thermal melt, no protein, delta Tm; top dose 26 µM | delta Tm, degrees C (concentration not given with the values) | 140 tested, under 10 active;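 active means at highest dose tested, delta Tm positive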
* marks the source's active call; other numbers are inactive results; · = no result shown; ! = not confirmed by another sample.

SMILES | C-LANA FP | cardiac RTF act | Cardiac RTF inh | Keap1-Nrf2 PPI | Keap1 TSA | others
COc1ccc(Cc2c(O)[nH]c(=S)[nH]c2=O)cc1 | 1.3 | -6.1 | 1.2 | -2.7 | ·
C=C[C@@]12CN(C)[C@H]3[C@H]1[C@@]1(C(=O)Nc4ccccc41)C1CC2[C@@H]3CO1 | -1.5 | 2.6 | -0.8 | 0.5 | ·
CC1(O)CCN2C(=O)CCc3cccc1c32 (stereo not drawn) | 26.1 | 4.3 | -15.6 | 44.0* | -0.09
OCCOCCO | 0.8 | 3.9 | -3.8 | -0.9 | ·
Cn1cc(/C=C2\C(=O)NC(=O)N(c3ccccc3)C2=O)c2ccccc21 | 88.4* | 1.5 | -3.0 | 49.3* | -0.13
COC(=O)C1=C(c2ccc(C(C)=O)cc2)C[C@@H]2CC[C@H]1N2C(=O)NCCOc1ccccc1Cl | 0.7 | 3.9 | -0.3 | -5.1 | ·
O=C1NC(=S)NC(=O)C1Cc1ccccc1O | -0.2 | -5.0 | -4.5 | 1.0 | ·
CCCCc1ccc(C(=O)O)nc1 | 67.5* | 1.3 | -2.8 | 66.1* | -0.03
CN1CC=C2C(C#N)=C(N)C(C#N)(C#N)C(c3ccncc3)C2C1 (stereo not drawn) | 43.2 | 24.7 | -20.7 | 15.4* | -0.15 | Sypro dye melt=-26.4
C[C@]12CC[C@@H](O)CC1=CCC1C2CC[C@@]2(C)C1C[C@@H](F)[C@H]2O (stereo partly drawn) | -3.2 | 3.6 | -2.1 | -2.7 | ·
Cc1nc2ccccc2c(=O)n1-c1ccc(F)cc1F | -1.1 | -6.4 | -5.7 | -0.7 | ·
Nc1ccc2c3c(cccc13)-c1ccccc1-2 | 26.6 | 359.4* | -415.7 | 21.7* | 0.37 | Sypro dye melt=-22.7
C[N+]12CCC(CC1)C(=C(c1ccccc1)c1ccccc1)C2 | -0.1 | 0.3 | 18.7* | -1.3 | · | RTF Ca inh conf=-1.6
Cc1cc(C=C2C(=O)NC(=O)NC2=O)c(C)n1-c1cccnc1 | 13.5 | -2.1 | -13.7 | 12.5* | -0.1
CN(C)C1C(=O)C(C(N)=O)=C(O)C2(O)C(=O)C3=C(O)c4c(O)cccc4C(C)(O)C3C(O)C12 (stereo not drawn) | 58.2 | -8.4 | 30.4* | -0.8 | · | RTF Ca inh conf=-4.0
CC[C@H]1CN2CCC1C[C@@H]2[C@H](O)c1ccnc2ccc(OC)cc12 (stereo partly drawn) | -0.9 | 1.8 | -1.1 | -6.7 | ·
CC12CCC3C(CCC4CC(=O)C(C(O)C(F)(F)F)CC43C)C1CCC2O (stereo not drawn) | -0.5 | -1.4 | -4.8 | 0.0 | ·
CS(=O)(=O)CCN1CC2CCCC(C2)C1 | -0.9 | -0.4 | -11.2 | -3.9 | ·
Cc1cccc(CN(C)C)c1OC(=O)N(C)C | 1.6 | 0.9 | 34.2* | -2.3 | · | RTF Ca inh conf=1.2
CC(C)C[C@H]1C(=O)N2CCC[C@H]2[C@]2(O)O[C@](NC(=O)[C@@H]3C=C4c5cccc6[nH]cc(c56)C[C@H]4N(C)C3)(C(C)C)C(=O)N12 | 66.8* | 66.8* | -90.4 | 33.7* | ·
CN1/C(=C\C=C2C(=O)NC(=O)NC2=O)C(C)(C)c2ccccc21 | 28.1 | 108.7* | -181.5 | 32.4* | -0.19 | Sypro dye melt=-21.1
Oc1ccc2c3c1O[C@H]1c4[nH]c5ccccc5c4C[C@@]4(O)[C@@H](C2)N(CC2CC2)CC[C@]314 | -0.9 | 4.7 | 12.6 | -4.0 | ·
CN1/C(=C\C=Nc2ccccc2)C(C)(C)c2ccccc21 | 2.3 | 9.4 | -23.4 | 1.6 | ·
CC12CC3CC(C)(C1)CC(N)(C3)C2 | -1.6 | 0.1 | 17.3*! | 0.5 | · | RTF Ca inh conf=-1.9
Oc1ccc2c3c1O[C@H]1c4oc5ccccc5c4C[C@@]4(O)[C@@H](C2)N(CC2CC2)CC[C@]314 | 0.1 | -1.0 | 26.9* | -5.8 | · | RTF Ca inh conf=4.9
SMILES | C-LANA FP | cardiac RTF act | Cardiac RTF inh | Keap1-Nrf2 PPI | Keap1 TSA | others
CN1CCN(c2ccc([N+](=O)[O-])c3no[n+]([O-])c23)CC1 | 81.8* | 281.9* | -347.7 | 55.3* | -0.12 | Sypro dye melt=-27
Cc1nc2ccccc2c(=O)n1-c1cc(F)ccc1F | -1.0 | -0.2 | 27.5* | 1.1 | · | RTF Ca inh conf=-3.0
CC1([N+](=O)[O-])COP(=O)(NC2CC2)OC1 (stereo not drawn) | -13.9 | -8.7 | 4.5 | 1.0 | ·
Cc1nn(CC(=O)N2CCC3(CC2)OCCO3)c(=O)c2cc3ccccc3n12 | -0.5 | 1.3 | -6.7 | -5.3 | ·
CC(C)(C)c1o[nH]c(=O)c1CC(N)C(=O)O (stereo not drawn) | -1.6 | 1.9 | 20.9* | 1.2 | · | RTF Ca inh conf=-5.2
O=C1C(=O)c2ccccc2-c2ccccc21 | 3.9 | 1.6 | 8.6 | -8.7 | ·
